Experimental findings from ChEMBL document CHEMBL1157539, “Thousands of chemical starting points for antimalarial lead identification” (Nature, 2010) are described below.

The Inhibition is the drop in the measured response relative to a control, in per cent. A lower Inhibition goes with little suppression.

What all share (format): functional
Assay [1] has as its system Plasmodium falciparum. Put plainly: GSK_TCMDC: Inhibition of Plasmodium falciparum 3D7 in whole red blood cells, using parasite LDH activity as an index of growth. Test compounds present at 2uM.
For assay [2], the system named is Plasmodium falciparum. As to the kind of experiment: GSK_TCMDC: Inhibition of Plasmodium falciparum Dd2 in whole red blood cells, using parasite LDH activity as an index of growth. Test compounds present at 2uM.
The next assay has as its system HepG2. As to the kind of experiment: GSK_TCMDC: Percent inhibition of human HepG2 cell line. Test compounds present at 10uM.

For `FC(F)(F)c1ccc2[nH]ccc(=NN=Cc3ccccc3)c2c1`, the Inhibition is listed as 92% in the assay on Plasmodium falciparum [1], 2% in the assay on Plasmodium falciparum [2] and 7% in the assay with HepG2.

In the case of `CC(=O)c1ccc(NC(=O)NNC(=O)c2ccc(CCN3CCC(c4nc(COCC(F)(F)F)c(-c5ccc(F)cc5)o4)CC3)cc2)cc1`, the figures for the Inhibition with Plasmodium falciparum [1], with Plasmodium falciparum [2] and with HepG2 were 96%, 27% and 17%, respectively.

In the case of `Clc1ccc2c(NCc3ccccc3)ccnc2c1`, the Inhibition in the assay with Plasmodium falciparum [1] was determined as 100%; in the assay on Plasmodium falciparum [2], 100%; with HepG2 it was 40%.

Consider `CCC(C)c1ccc(NC(=O)c2ccc(S(=O)(=O)Nc3ccc(OC)c(N4CCN(CC5CC5)CC4)c3)cc2)cc1.O=C(O)C(F)(F)F` (stereo not drawn), for which the Inhibition was determined as 94% with Plasmodium falciparum [1], 17% in the assay with Plasmodium falciparum [2] and 24% in the assay with HepG2.

As for `CC(=O)N(C)c1cccc(C(=O)Nc2ccc(-c3cccc(-c4nc5cccc(C)c5[nH]4)c3)cc2)c1`, the figures for the Inhibition with Plasmodium falciparum [1], in the assay with Plasmodium falciparum [2] and with HepG2 were 97%, 68% and 86%, respectively.

In the case of `COC(=O)C(=C(C)C)N1C(=O)[C@@H](NC(=O)OCc2ccccc2)[C@H]1SS[C@@H]1[C@H](NC(=O)OCc2ccccc2)C(=O)N1C(C(=O)OC)=C(C)C`, the Inhibition is on record as 97% in the assay with Plasmodium falciparum [1], 96% with Plasmodium falciparum [2] and 18% in the assay with HepG2.

With `CCOc1c(CCNCCCCNCCc2ccc3ccccc3c2OCC)ccc2ccccc12.CS(=O)(=O)O`, the results for the Inhibition in the assay on Plasmodium falciparum [1], with Plasmodium falciparum [2] and with HepG2 were 94%, 87% and 100%, respectively.

`COc1ccc(C(=O)N[C@@H](CC(C)C)C(=O)NC2CC[C@@H](C)N(C(=O)Nc3ccc(Cl)cc3)CC2=O)cc1OCCN1CCOCC1` (stereo partly drawn): the Inhibition in the assay with Plasmodium falciparum [1] is 96%; in the assay on Plasmodium falciparum [2], 91%; with HepG2, 5%.

`O=C(/C=C/c1ccc(Cl)cc1)NCCCCCN1CCC(C(=O)Nc2cccc(Cl)c2)CC1`: the Inhibition in the assay on Plasmodium falciparum [1] amounted to 97%; in the assay with Plasmodium falciparum [2], 0%; with HepG2 it was 22%.

For `O=C(Nc1ccc(-c2cccc(-c3nc4cc(F)ccc4[nH]3)c2)cc1)Nc1ccsc1`, the Inhibition is 100% in the assay with Plasmodium falciparum [1], 51% with Plasmodium falciparum [2] and 34% in the assay with HepG2.

Regarding `COc1cc(SC)ccc1C(=O)N1CC(C)CC(C)C1` (stereo not drawn), the Inhibition was 98% in the assay with Plasmodium falciparum [1], 66% in the assay on Plasmodium falciparum [2] and 5% in the assay with HepG2.

In the case of `COc1ccc(-c2cnc3ccc(N4CCCC4)nn23)cc1OC.O=CO`, the Inhibition in the assay on Plasmodium falciparum [1] was found to be 98%; with Plasmodium falciparum [2] it was 98%; in the assay on HepG2, 40%.

As to `Cc1cc(OCC(=O)Nc2ccc(-c3nc4ccccc4[nH]3)cc2)cc(C)c1Cl`, the Inhibition is listed as 99% in the assay with Plasmodium falciparum [1], 0% in the assay with Plasmodium falciparum [2] and 5% in the assay on HepG2.

With `CC(C)C[C@@H](NC(=O)OC(C)(C)C)C(=O)Nc1ccc(Cc2ccc(NC(=O)[C@@H](CC(C)C)NC(=O)OC(C)(C)C)cc2)cc1`, the Inhibition with Plasmodium falciparum [1] came out at 96%; with Plasmodium falciparum [2], 96%; in the assay on HepG2, 8%.

As to `COc1ccc2nccc([C@@H](O)CN3CCC(NCCOc4ccc(F)cc4[N+](=O)[O-])CC3)c2c1.O=C(O)C(=O)O`, the Inhibition in the assay with Plasmodium falciparum [1] worked out at 99%; in the assay with Plasmodium falciparum [2] it was 92%; with HepG2, 8%.

Regarding `Cl.O=C(N[C@@H](Cc1ccccc1)[C@H](O)CNC1CCc2ccccc2C1)c1cc(C2CCCC2)cc(N2CCCC2=O)c1` (stereo partly drawn), the Inhibition in the assay on Plasmodium falciparum [1] was determined as 99%; in the assay with Plasmodium falciparum [2], 76%; in the assay with HepG2, 23%.

Consider `COc1ccc(CC(=O)NC(CCCN2CCC3(CC2)OCc2ccccc23)c2ccc(Cl)c(Cl)c2)cc1` (stereo not drawn), for which the Inhibition worked out at 83% in the assay on Plasmodium falciparum [1], 53% with Plasmodium falciparum [2] and 40% with HepG2.

In the case of `C=CCOC(=O)N1CCC(CNCc2cccc(-c3ccc(-c4nc5cc(C(F)(F)F)ccc5[nH]4)cc3)c2)C1.O=C(O)C(F)(F)F` (stereo not drawn), the Inhibition came to 100% with Plasmodium falciparum [1], 96% with Plasmodium falciparum [2] and 28% with HepG2.

For the compound `Cc1noc(C)c1-c1cccc(C(=O)NC2CCN(CCNC(=O)C(c3ccccc3)c3ccccc3)CC2)c1.O=C(O)C(F)(F)F`, the Inhibition came out at 85% with Plasmodium falciparum [1], 74% in the assay on Plasmodium falciparum [2] and 27% with HepG2.

Regarding `CN1CCN(CC(O)CNC(=O)Nc2ccc(Br)cc2)CC1.O=C(O)C(F)(F)F` (stereo not drawn), the Inhibition is reported as 100% with Plasmodium falciparum [1], 100% in the assay on Plasmodium falciparum [2] and 5% in the assay with HepG2.

As for `COc1ccc(CNC2Cc3ccccc3C2)cc1-c1ccc(S(=O)(=O)NCCN2CCCC2)c(F)c1.O=C(O)C(F)(F)F`, the Inhibition with Plasmodium falciparum [1] worked out at 100%; in the assay on Plasmodium falciparum [2], 69%; in the assay with HepG2, 44%.

As to `O=C(Cn1c(CCc2cccc(F)c2F)nc(=O)c2ccccc21)N(CCN1CCCCC1)Cc1ccc(-c2ccc(C(F)(F)F)cc2)cc1.O=C(O)C(O)C(O)C(=O)O`, the Inhibition in the assay on Plasmodium falciparum [1] is listed as 100%; with Plasmodium falciparum [2] it was 89%; in the assay on HepG2, 32%.

`COc1cccc(CNC(=O)NC2CCN(c3ccnc(Nc4cc(OC)c(OC)c(OC)c4)n3)C2)c1` (stereo not drawn): the values for the Inhibition with Plasmodium falciparum [1], with Plasmodium falciparum [2] and in the assay on HepG2 were 93%, 84% and 15%, respectively.

With `Oc1ccc(Br)cc1C(O)CNCc1ccccc1OCc1ccccc1` (stereo not drawn), the figures for the Inhibition in the assay with Plasmodium falciparum [1], with Plasmodium falciparum [2] and with HepG2 were 100%, 100% and 25%, respectively.

For `c1ccc(-c2nc(NCCCn3ccnc3)cc(-c3ccncc3)n2)cc1`, the Inhibition in the assay with Plasmodium falciparum [1] worked out at 100%; in the assay on Plasmodium falciparum [2], 100%; in the assay with HepG2 it was 42%.

Turning to `CCCCOc1ccc(N2C(N)=NC(N)=NC2(C)C)cc1.Cl`, the Inhibition is 97% in the assay on Plasmodium falciparum [1], 3% in the assay with Plasmodium falciparum [2] and 16% in the assay with HepG2.
